Screens (PubChem)
ELG1 genotoxic: inducers of genotoxicity in HEK293T ELG1-luciferase cells. HEK293T ELG1-luciferase reporter, luminescence, 16 h. Potency, µM (titrated, usually from 46 µM), for inactives: at the top dose activity change, positive = activation, hits mostly activators. hit rate 1.3% among 330,000; further: % of control where 0% means no effect; nearly all actives have a fitted effect of over 60% in size
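Genotoxic stress is detected as increased luminescence from luciferase-tagged ELG1 in HEK293T cells, measured with ONE-Glo after a 16 hr treatment at 37 °C.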
Rab9 promoter act: activates the Rab9 promoter. Huh7 Rab9 promoter-luciferase reporter, luminescence, 24 h. Potency, µM (top dose mostly 9.22 µM), without a hit: at the highest dose activation, negative = inhibition, actives largely listed as activators. hit rate 2.8% among 320,000. AID 485297; further: % of control where 0% means no effect; nearly all actives have a fitted effect of over 60% in size
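Cells were plated at 1500 per well in reduced-serum medium with 10% FBS and left 2 h. Compound in DMSO was then added for 24 h at 37 °C. Reporter signal was read by luminescence after 10 min with luciferase detection reagent.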
SMN2 splice up: enhancers of SMN2 splice variant expression; HEK293 SMN2-luciferase splicing reporter, luminescence, 30-36 h; AID 1458; Potency, µM (highest dose often 46.1 µM), for the others: at the top dose activity change, positive = activation, hits mostly activators; hit rate 2.8% among 210,000; further: % of control where 0% means no effect; nearly all actives have a fitted effect of over 55% in size
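HEK293 cells carry an SMN2 […]–luciferase reporter in which exon 7 inclusion puts luciferase in frame. Cells were plated 10-12 h before compound addition, then incubated 30-36 h at 37C. ONE-Glo luminescence was read; sodium butyrate at 4.5 mM final served as control.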
Luc counter: blocks Kinase-Glo luciferase, a counter-screen artifact; Q27757; Kinase-Glo luciferase, ATP luminescence, 8 min; Potency, µM (series often up to 38.3 µM), for inactives: top-dose activity change, negative = inhibition, most hits filed as inhibitors; hit rate 0.28% among 200,000; AID 1379; further: on the % scale 0 is the no-effect control and ±100 the full control effect; nearly all actives have a fitted effect of over 60% in size
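Light output from Kinase-Glo luciferase with luciferin and 10 uM ATP in 50 mM imidazole pH 7.2, KCl, MgCl2, Tween 20, BSA; compound pin-delivered, 8-min ambient incubation, then luminescence read.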
NPC1 promoter act: activators of NPC1 promoter. Huh7 NPC1 promoter luciferase reporter, 24 h. Potency, µM (highest dose often 9.22 µM), inactives show at the highest dose activation, usual class: activators. hit rate 2.4% among 320,000. AID 485313; further: % of control where 0% means no effect; nearly all actives have a fitted effect of over 60% in size
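Luminescence read-out of NPC1 promoter-driven luciferase in stably transfected Huh7 cells; compounds delivered in DMSO and left 24 h at 37C, 5% CO2, qHTS titration format.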
FLuc modulator: counter-screen for miR-21 project: firefly luciferase inhibitors or activators; purified FLuc, Km substrates, luminescence inhibition; P08659; Potency, µM (titrated, usually from 57.5 µM), for the others: at the highest dose activity change, negative = inhibition, usual class: inhibitors; AID 588342; hit rate 6.9% among 360,000;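 further: plate controls were vehicle for no effect and reference inhibitor for full effect; nearly all actives have a fitted effect of over 55% in size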
Target sequence (P08659 whole entry, looked up): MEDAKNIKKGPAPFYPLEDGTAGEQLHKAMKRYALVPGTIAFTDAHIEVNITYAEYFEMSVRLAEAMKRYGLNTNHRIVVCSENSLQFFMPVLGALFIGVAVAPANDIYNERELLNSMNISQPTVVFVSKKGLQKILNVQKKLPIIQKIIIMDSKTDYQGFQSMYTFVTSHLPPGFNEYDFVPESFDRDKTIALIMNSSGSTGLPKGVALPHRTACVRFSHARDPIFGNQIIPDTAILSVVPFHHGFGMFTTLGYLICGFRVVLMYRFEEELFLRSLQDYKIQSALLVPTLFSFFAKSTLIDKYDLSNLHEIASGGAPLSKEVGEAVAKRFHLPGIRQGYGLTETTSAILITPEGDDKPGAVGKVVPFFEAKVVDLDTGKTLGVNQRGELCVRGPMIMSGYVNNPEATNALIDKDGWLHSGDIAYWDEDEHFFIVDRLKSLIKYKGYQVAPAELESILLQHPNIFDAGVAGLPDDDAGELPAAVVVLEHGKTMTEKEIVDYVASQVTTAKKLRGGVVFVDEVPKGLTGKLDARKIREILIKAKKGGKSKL
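Biochemical qHTS of compounds, final roughly 60 µM downward over six points, against 10 nM purified firefly luciferase using Km concentrations of substrates (10 uM D-luciferin, 10 uM ATP) in Tris acetate pH 7.5 buffer; luminescence output.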
* marks the source's active call; other numbers are inactive results; ? = inconclusive; / = not tested or not shown; [ ] = another dose, or the depositor's remark. Shown are actives, neighbours in structure and some others; about 7.4% of the full set was active somewhere. The call rests on the fitted dose curve; in most records, active means well fitted curve in the direction sought with a large enough effect; inconclusive means small, poorly fitted or top-dose-only effect, or another doubt; inactive means no such curve, though single readings can be large; an effect the other way counts as inactive or inconclusive. Potency means the concentration at half of the fitted maximal effect.

SMILES	ELG1 genotoxic	Rab9 promoter act	SMN2 splice up	Luc counter	NPC1 promoter act	FLuc modulator
COC(=O)c1ccc(N2C(=O)CC(SCCN)C2=O)cc1 (stereo not drawn)	12µM*	?	11µM*	1%	?	?
CC(NC(=O)CCN1C(=O)c2ccccc2C1=O)c1ccccc1 (stereo not drawn)	4%	1%	/	/	-2%	-2%
CC(=O)c1cccc(N(C(=O)CNC(=O)c2cccs2)C(C(=O)NCC2CCCO2)c2ccccc2)c1 (stereo not drawn)	-1%	-2%	/	/	-1%	1%
CC(C)c1c(C(=O)N/N=C/c2ccc3c(c2)OCO3)nnn1-c1nonc1N	2%	12%	/	/	1%	9.5µM*
N/C(=N\N=C\c1cccc(O)c1)c1nonc1N	?	?	18%	13µM*	?	1.9µM*
CCCCN1C(=O)C(=O)N(CC(=O)Nc2cc(S(=O)(=O)N(C)C)ccc2C)C1=O	1%	1%	/	/	-1%	1%
Cc1cc(C(=O)COC(=O)C23CC4CC(CC(O)(C4)C2)C3)c(C)n1C	8.2µM*	/	/	/	/	/
NC(=O)c1ccc(NC(=O)CSc2nnc(-c3cccnc3)n2Cc2ccco2)cc1	-3%	0%	/	/	-2%	2%
Cc1c(NC(=O)c2ccc([N+](=O)[O-])o2)cccc1-c1nc2ncccc2o1	-17%	9%	/	/	-8%	-4%
O=C(CSc1nc(O)c(C2CCCCC2)c(=O)[nH]1)NCC1CCCO1 (stereo not drawn)	2%	10%	2%	2%	-3%	15µM*
Cc1ccnc(NC(=O)CNC(=O)c2sc3ccccc3c2Cl)c1	10µM*	28%	/	/	28%	12µM*
Nc1c(-c2ccc(Cl)cc2)cnn1-c1ccccc1	6.5µM*	0.89µM*	/	/	2.2µM*	4.8µM*
Cc1ccc(C(=O)Nc2nccs2)cc1S(=O)(=O)N1CCCCC1	-2%	3%	-32%	7%	0%	17µM*
Cc1ccccc1NC(=O)CSc1nc2ccccc2o1	4.1µM*	?	7%	-1%	?	3%
CCC(=O)Nc1nc(C)c(-c2csc(Nc3cccc(C(=O)O)c3)n2)s1	-5%	-3%	27%	0%	-1%	11µM*
COc1ccc2nc(NC(=O)c3cnccn3)sc2c1	?	2.2µM*	4µM*	-16%	3.2µM*	3µM*
N#Cc1nc(-c2ccc(Cl)cc2)oc1NCc1ccco1	?	?	?	4%	?	1%[2.3 µM]
COc1ccc(NC(=O)c2ccc(NC(=O)CSc3nccc(=O)[nH]3)cc2)cc1	8%	3%	/	/	17%	15µM*
Cc1csc(SCCN2C(=O)c3ccccc3C2=O)n1	?	?	8%	10%	?	13µM*
COC(=O)c1ccc(/C=C/C(=O)c2ccc(OC)cc2)cc1	2%	9%	-15%	-3%	?	11µM*
COc1ccc(NC2CCCN(C(=O)CCN3CCOCC3)C2)cc1 (stereo not drawn)	1%	1%	/	/	-22%	1%
O=C(CCn1cccn1)Nc1ccc2c(c1)OCO2	7%	26%	/	/	17%	?
CC1CC(C)CN(CCCNC(=O)c2ccc3nc(N4CCCCC4)sc3c2)C1 (stereo not drawn)	?	?	/	/	0.45µM*	-12%
Cc1ccc(/C(N)=N/OC(=O)N2CCOCC2)cc1	2%	21%	-23%	5%	18%	?
Oc1c(Br)cc(C=Nc2ccc3nc(-c4ccccc4)[nH]c3c2)c(O)c1Br	1%	2.8µM*	/	/	?	11µM*
SMILES	ELG1 genotoxic	Rab9 promoter act	SMN2 splice up	Luc counter	NPC1 promoter act	FLuc modulator
CCCC(=O)Nc1ccc(-c2nc3cc(C)c(C)cc3o2)cc1	?	0.35µM*	11µM*	-2%	0.35µM*	1.1µM*
COc1ccc(OC)c(CNc2ncc(-c3ccc(F)cc3)n2C)c1	-4%	0%	/	/	-3%	-11%
O=C(N/N=C/c1cc(Br)c(O)c(Br)c1O)c1ccc2c(c1)OCCO2	?	-36%	/	/	-31%	7.6µM*
CCOC(=O)c1ccc(N2CCN(C(=O)c3ccccc3)CC2)c(NC(=O)c2ccco2)c1	-14%	-2%	/	/	0%	-4%
CC(C)c1ccccc1NC(=O)COC(=O)/C=C/c1cccc([N+](=O)[O-])c1	3%	-1%	9%	2%	1%	0%
O=c1oc(Nc2ccc(F)cc2)nc2ccccc12	?	2.5µM*	0%	-8%	2.2µM*	13µM*
COc1cc(C(=O)Nc2nc3ccc(S(=O)(=O)N4CCOCC4)cc3s2)cc(OC)c1OC	-4%	-6%	-12%	-3%	-1%	-1%
O=C(c1ccc(-c2ccccc2)cc1)C1CCCN(Cc2ccncc2)C1 (stereo not drawn)	?	1.3µM*	/	-2%	4µM*	7.6µM*
Cc1oc(-c2ccccc2)nc1C(=O)O	0%	-1%	/	-2%	-1%	-7%
CCOc1ccc(NC(=O)CN(C)C(=O)c2ccccc2OCCOc2ccccc2)cc1OCC	-10%	-2%	/	/	-4%	0%
COc1ccc(Cc2nnc3sc(SCC(=O)Nc4ccccc4)nn3c2=O)cc1OC	-1%	1%	/	/	-5%	10%
Cc1nc2ccc([N+](=O)[O-])cc2nc1C	-2%	-1%	1%	-3%	-1%	6%
O=C(Nc1ccccc1)N1CC[C@@]2(CCCN(C(=O)c3cnccn3)C2)C1	/	/	0%	-1%	/	/
CCCC(=O)N1c2ccccc2C(N(C(C)=O)c2ccccc2)CC1C (stereo not drawn)	0%	-9%	-14%	-1%	-3%	1%
COCC(=O)Nc1nc(-c2ccc([N+](=O)[O-])cc2)cs1	0%	?	3%	0%	0%	-5%
O=C(CSc1ccc2ccccc2c1)Nc1ccc(S(=O)(=O)Nc2nccs2)cc1	3%	-3%	-7%	-2%	0%	?
C=CCOc1ccc2nc(NC(=O)OC)[nH]c2c1	9.2µM*	-2%	11µM*	-3%	7%	?
Cc1ccc(-n2c(=O)c3cccnc3n2CC(=O)Nc2cccc(C)c2C)cc1	/	/	/	/	/	-7%
O=C(CS(=O)(=O)c1ccccc1)c1cc2ccccc2oc1=O	5%	-1%	/	/	1%	1.5µM*
CCn1cc(C2=NOC(C(=O)Nc3ccc4c(c3)OCO4)C2)c(C)n1 (stereo not drawn)	-5%	0%	-33%	-5%	-2%	-11%
COc1ccc(CN(C(=O)Cn2nnc(-c3ccc(C)o3)n2)C(C(=O)NCC2CCCO2)c2ccco2)cc1 (stereo not drawn)	?	?	/	-7%	?	0.19µM*
CCOC(=O)c1cnc2cc(C)nn2c1C	1%	2%	-26%	19%	-3%	-3%
Cc1ccn2cc(-c3cccc(NC(=O)C(C)C)c3)nc2c1	?	?	14µM*	-11%	25%	6µM*
O=C(Nc1ccc(N2CCCCCC2)cc1)c1ccc[nH]1	?	0.4µM*	/	/	1.1µM*	/
